Source: PubChem BioAssay (several laboratories)
Compounds with a hit are over-represented: about 7% of the library has one in this group of screens.
rCAG binder: molecules binding r(CAG) RNA repeats; inhibition, % at 3 µM; AID 651821; r(CAG) RNA repeat, TO-PRO-1 dye displacement fluorescence; 370,000 compounds, 1.3% hits;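 active = inhibition above the plate cutoff, the mean of all test compounds on that plate plus 3 SD, cut at about 35% in these data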;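 note: higher means more dye released from RNA so lower well fluorescence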
NR3A LBD binder: modulators (binders) of human NR3A ligand-binding domain; NR3A LBD differential scanning fluorimetry, Tm shift; 0% = protein alone, 100% = glycine-bound protein; Tm shift relative to glycine control, % at 25 µM; 340,000 compounds, 2.5% hits; AID 1259313;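 active = melting temperature shift of at least 10% of the positive control shift, at one fixed dose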
ADAM17 inh: inhibits human ADAM17; P78536; recombinant ADAM17, EDANS/DABCYL FRET peptide cleavage; inhibition, % at 6.95 µM; 370,000 compounds, 0.83% hits;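 active = inhibition above the mean of compounds lying between control limits plus 3 SD, set per campaign, cut at about 8.5% in these data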
ADAM10 inh: ADAM10 inhibition, QFRET primary screen. O14672. recombinant ADAM10, EDANS/DABCYL FRET peptide cleavage, 3 h. inhibition, % at 7 µM. 370,000 compounds, 0.62% hits;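 active = inhibition above a per-campaign cutoff equal to the mean of compounds falling between control-based bounds plus 3 SD, cut at about 20% in these data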
AHR act: activates the human aryl hydrocarbon receptor. activation, % at 5 µM. AHR-responsive luciferase reporter cells, luminescence. 320,000 compounds, 2.5% hits. P35869. AID 2796; in the data active = activation above about 47%
Target sequence (P35869 whole entry, looked up): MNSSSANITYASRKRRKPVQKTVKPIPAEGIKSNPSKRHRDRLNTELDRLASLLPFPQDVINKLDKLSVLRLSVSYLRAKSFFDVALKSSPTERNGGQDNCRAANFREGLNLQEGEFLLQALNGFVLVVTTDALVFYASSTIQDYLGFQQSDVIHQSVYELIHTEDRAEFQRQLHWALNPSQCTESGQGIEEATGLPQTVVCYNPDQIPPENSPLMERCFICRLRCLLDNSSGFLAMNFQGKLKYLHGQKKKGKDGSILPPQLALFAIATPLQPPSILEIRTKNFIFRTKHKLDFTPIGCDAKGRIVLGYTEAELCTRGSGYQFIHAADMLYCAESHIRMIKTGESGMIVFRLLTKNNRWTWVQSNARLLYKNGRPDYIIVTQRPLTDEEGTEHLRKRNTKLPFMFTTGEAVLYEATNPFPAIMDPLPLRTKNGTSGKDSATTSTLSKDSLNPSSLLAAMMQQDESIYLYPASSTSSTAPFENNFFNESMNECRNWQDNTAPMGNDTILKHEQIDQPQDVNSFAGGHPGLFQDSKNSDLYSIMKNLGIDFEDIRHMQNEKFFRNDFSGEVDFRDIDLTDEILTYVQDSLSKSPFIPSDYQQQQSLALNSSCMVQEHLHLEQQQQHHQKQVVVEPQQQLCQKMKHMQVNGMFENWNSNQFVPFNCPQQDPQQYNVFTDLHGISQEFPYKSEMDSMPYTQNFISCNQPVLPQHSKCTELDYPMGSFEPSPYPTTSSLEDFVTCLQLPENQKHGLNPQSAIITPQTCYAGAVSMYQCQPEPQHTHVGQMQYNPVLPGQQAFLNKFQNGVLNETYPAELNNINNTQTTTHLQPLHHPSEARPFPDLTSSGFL
KLK7 zymogen act: activates the human kallikrein-7 zymogen; activation, % at 7 µM; 370,000 compounds, 0.9% hits; AID 652039; purified proKLK7, EDANS-DABCYL substrate fluorescence; 100% is mature enzyme control, 0% vehicle; P49862;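 active = activation above the mean of all tested compounds plus 3 SD, computed per campaign excluding outliers beyond control limits, cut at about 13% in these data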
ADAM10 confirm: confirmation of inhibitors of human ADAM10. shares compounds with ADAM10 inh. ADAM10 QFRET peptide cleavage, EDANS fluorescence. inhibition, % at 6.95 µM. 2,100 compounds, 1% hits;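 active = inhibition above about 20% chosen separately for each screening run, limit read from the data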
ADAM17 counter: ADAM17 inhibition, counter-screen for ADAM10 exosite hits; shares compounds with ADAM10 inh; 2,100 compounds, 0.5% hits; inhibition, % at 6.95 µM; ADAM17 QFRET peptide cleavage, EDANS fluorescence; AID 743214;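 active = mean triplicate inhibition above the solvent-only control wells' mean plus 3 SD, cut at about 12% in these data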
ADAM10 counter: inhibits human ADAM10 in ADAM17 exosite counter-screen. shares compounds with ADAM17 inh. 2,900 compounds, 47% hits. AID 743256. inhibition, % at 6.95 µM. recombinant ADAM10, EDANS/DABCYL FRET peptide cleavage, 3 h;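 active = mean inhibition over the triplicate runs exceeds the activity threshold set in the earlier primary screen, cut at about 20% in these data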
ADAM17 confirm: confirmation of inhibitors of human ADAM17; shares compounds with ADAM17 inh; recombinant ADAM17, EDANS/DABCYL QFRET peptide cleavage; inhibition, % at 6.95 µM; 2,900 compounds, 65% hits;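 active = mean inhibition across replicates above the hit cutoff set in the primary screen, cut at about 8.5% in these data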
Large screens that a line does not name were inactive (follow-up assays come after a bar, where shown).

COC(=O)c1ccc(Cl)c(NC(=O)CN(c2ccc(OC)cc2)S(=O)(=O)c2ccccc2)c1	ADAM17 inh 18, ADAM10 inh 35 | ADAM10 confirm inactive | ADAM17 counter inactive | ADAM10 counter 26 | ADAM17 confirm 16
O=c1[nH]c(=S)[nH]c2c1C(c1cccc(C(F)(F)F)c1)OC(CCc1ccccc1)C2 (centres undefined)	ADAM17 inh 14, ADAM10 inh 27 (no result: NR3A LBD binder, AHR act) | ADAM10 confirm inactive | ADAM17 counter inactive | ADAM10 counter 30 | ADAM17 confirm 16
OC(c1cc(F)cc(Cl)c1)c1ncc(-c2ccc(Cl)cc2)[nH]1 (centres undefined)	ADAM17 inh 17, ADAM10 inh 29 (no result: NR3A LBD binder, AHR act) | ADAM10 confirm inactive | ADAM17 counter inactive | ADAM10 counter 21 | ADAM17 confirm 11
Cc1cccc(NC(=O)c2sc(Cl)nc2-c2ccccc2)c1	none
CCCCC(=O)NCCc1ccc(S(N)(=O)=O)cc1	none
Cc1ccc(C(C(=O)NC2CCCCC2)N(Cc2ccccc2)C(=O)Cc2c[nH]c3ccccc23)o1 (centres undefined)	ADAM17 inh 15, ADAM10 inh 20 | ADAM10 confirm inactive | ADAM17 counter inactive | ADAM10 counter inactive | ADAM17 confirm 12
C[C@@H]1CCCCO[C@@H](CN(C)S(=O)(=O)c2ccccc2)[C@@H](C)CN([C@H](C)CO)C(=O)c2cc(NS(=O)(=O)c3ccc(F)cc3)ccc2O1	ADAM17 inh 16.7, ADAM10 inh 27.4 (no result: NR3A LBD binder, AHR act) | ADAM10 confirm inactive | ADAM17 counter inactive | ADAM10 counter 28.1 | ADAM17 confirm 15.4
CCCN(CCC)CCCNC(=O)c1cc2c(=O)[nH]c3ccccc3c2n1C	none
O=S(=O)(Nc1ccc(C(O)(C(F)(F)F)C(F)(F)F)cc1)c1cccc2ccccc12	ADAM17 inh 11.2, ADAM10 inh 34.3 (no result: NR3A LBD binder, AHR act) | ADAM10 confirm inactive | ADAM17 counter inactive | ADAM10 counter 39.7 | ADAM17 confirm 20.8
CCOC(=O)c1c(N)sc(C(O)(C(F)(F)F)C(F)(F)F)c1-c1ccc(Cl)cc1	ADAM17 inh 11, ADAM10 inh 37 | ADAM10 confirm inactive | ADAM17 counter inactive | ADAM10 counter 47 | ADAM17 confirm 24
O=C1OCCN1C(=O)[C@H]1[C@H](c2ccc([N+](=O)[O-])cc2)C(c2ccc(F)cc2)=NN1c1ccc(Br)cc1	NR3A LBD binder 12.7, ADAM17 inh 9.2, ADAM10 inh 22.1 (no result: AHR act) | ADAM10 confirm inactive | ADAM17 counter inactive | ADAM10 counter 20.3 | ADAM17 confirm 12.8
COc1ccc(OC)c(-n2c(-c3cc(-c4ccc(F)cc4)n[nH]3)n[nH]c2=S)c1	ADAM17 inh 9.3, ADAM10 inh 20.1 | ADAM10 confirm inactive | ADAM17 counter inactive | ADAM10 counter inactive | ADAM17 confirm inactive
CCc1cccc(C)c1NC(=O)CN1CCN(S(=O)(=O)c2ccc(C(C)(C)C)cc2)CC1	ADAM17 inh 10.0, ADAM10 inh 24.2 (no result: NR3A LBD binder) | ADAM10 confirm inactive | ADAM17 counter inactive | ADAM10 counter inactive | ADAM17 confirm inactive
COc1cccc(Nc2nc3ccccc3n3nnnc23)c1	none
O=C(/C=C/c1ccc(Cl)cc1)N1CCN(c2c(Cl)cccc2[N+](=O)[O-])CC1	ADAM17 inh 12, ADAM10 inh 23 | ADAM10 confirm inactive | ADAM17 counter inactive | ADAM10 counter inactive | ADAM17 confirm 8.7
CC(=O)Nc1ccc(N2C(C(C)=O)=NN(c3ccccc3)C2c2cccs2)cc1 (centres undefined)	none
Nc1ncnc(N)c1NC(=O)c1ccccc1	none (no result: NR3A LBD binder, AHR act)
CCOc1ccc(OCC(=O)Nc2ccc(OC)cc2)cc1	none
CCOC(=O)C1C2C=CC3(CN(C4CCCC4)C(=O)C13)O2 (centres undefined)	none
O=C(Nc1cccc(Cl)c1)N1CCN2C(=O)c3ccccc3C12c1ccccc1 (centres undefined)	ADAM17 inh 11, ADAM10 inh 23 | ADAM10 confirm inactive | ADAM17 counter inactive | ADAM10 counter 20 | ADAM17 confirm 12
FC(F)Sc1ccc(NC(=S)NC2CCCCC2)cc1	NR3A LBD binder 15, ADAM17 inh 14, ADAM10 inh 25 | ADAM10 confirm inactive | ADAM17 counter inactive | ADAM10 counter inactive | ADAM17 confirm 11
CCc1nnc2n1N=C(c1ccc(Br)cc1)CS2	none
CCn1c2ccccc2c2cc(NS(=O)(=O)c3ccccc3C)ccc21	ADAM17 inh 9.4, ADAM10 inh 25, AHR act 73 | ADAM10 confirm inactive | ADAM17 counter inactive | ADAM10 counter 21 | ADAM17 confirm 12
CCOC(=O)[C@@]12CCCC3=C1N(CCC3)C(=O)[C@H]2CC(=O)NCc1cccs1	none (no result: NR3A LBD binder, AHR act)
CSc1cccc(NC(=O)/C=C/c2ccc(Cl)cc2)c1	NR3A LBD binder 17.4, ADAM17 inh 13.6, ADAM10 inh 22.2 | ADAM10 confirm inactive | ADAM17 counter inactive | ADAM10 counter 44.9 | ADAM17 confirm 15.8
CCOc1ccc(C(=O)CCC(=O)Nc2ccc(C)c(S(=O)(=O)N3CCCCC3)c2)cc1	ADAM17 inh 9.1, ADAM10 inh 28 (no result: AHR act) | ADAM10 confirm inactive | ADAM17 counter inactive | ADAM10 counter 27 | ADAM17 confirm 13
COc1ccc(C2CCCCC2SCC(=O)O)cc1OC (centres undefined)	none (no result: NR3A LBD binder, AHR act)
O=C(CSc1nnc(-c2ccc(Cl)cc2)n1-c1ccccc1)Nc1ccc2c(c1)OCCO2	none (no result: NR3A LBD binder, AHR act)
CCC(=O)Nc1ccc(Cl)cc1C(=O)c1ccc[nH]1	none (no result: rCAG binder, NR3A LBD binder, AHR act, KLK7 zymogen act)
